An excerpt weighted towards active compounds, which were near 3% of everything screened.
Measles CPE: compounds protecting cells from measles virus cytopathic effect, primary screen, measles RdRp inhibitor project, single point, MLSMR library, absorbance; Measles virus-infected cells, CPE protection; protection (pct of control), % at 4 µM; 140,000 tested, 1.5% active; AID 841, 2007; in the data active = protection mostly above about 24%, no sharp cut-off; inactive = mostly below about 26%
INS promoter inh: inhibitors of insulin promoter-driven GFP, primary screen, imaging, TRM-6 cells (human fetal islet line), eGFP reporter, cell count; AID 1273, 2008; reporter expression induced with tamoxifen; inhibition, % at 2 µM; 130,000 tested, 0.9% active;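 active = inhibition above the mean plus 3 SD, with well images judged a real hit on visual review, cut at about 60% in these data, passing the limit was not always enough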
SDO1 yeast rescue: growth rescue of sdo1-depleted yeast, primary screen, S. cerevisiae, bone marrow failure model. S. cerevisiae sdo1-depleted JHY4D growth rescue, OD600 30 h; active compounds read high; pdr5 snq2 efflux-pump mutant strain. AID 817, 2007. 140,000 tested, 0.21% active. z-score at 10 µM;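 active = z-score above 3 at both the 24 hr and the 30 hr optical density reads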;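 note: z-score against mean and SD of all compound wells on the same plate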
ROMK primary: ROMK potassium channel modulators, primary screen, cell-based, thallium flux, MLSMR library. B-score at 10 µM. ATP-sensitive inward rectifier potassium channel 1 (Homo sapiens), P48048. Tet-inducible ROMK, thallium flux fluorescence; actives lie on both sides. 130,000 tested, 2% active;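 active = signal ratio slope over the read window, or its plate-corrected B-score, at least 3 SD from the plate mean, either direction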;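 note: B-score of the F/F0 ratio slope over 7 to 12 s after thallium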
Target sequence (P48048 whole entry, looked up): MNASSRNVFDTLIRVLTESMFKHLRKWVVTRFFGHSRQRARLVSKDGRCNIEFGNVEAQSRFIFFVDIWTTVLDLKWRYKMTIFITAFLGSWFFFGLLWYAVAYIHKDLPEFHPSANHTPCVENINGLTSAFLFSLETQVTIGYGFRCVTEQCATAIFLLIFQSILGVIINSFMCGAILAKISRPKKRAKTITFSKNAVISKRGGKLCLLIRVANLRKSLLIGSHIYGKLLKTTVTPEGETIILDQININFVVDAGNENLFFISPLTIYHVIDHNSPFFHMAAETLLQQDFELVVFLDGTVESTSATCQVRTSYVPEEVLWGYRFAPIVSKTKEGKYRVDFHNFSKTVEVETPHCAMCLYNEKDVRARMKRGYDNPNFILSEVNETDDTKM
An asterisk follows results filed as active; x = not tested or not shown; [ ] = dose if it differs, or a comment.

SMILES	Measles CPE	INS promoter inh	SDO1 yeast rescue	ROMK primary
O=c1c2cc(Br)ccc2nc(-c2cccc(C(F)(F)F)c2)n1O	8	x	-0.82	3.7*
c1ccc(CCn2nnnc2C(c2cccs2)N2CCOCC2)cc1 (configuration not stated)	4	x	-0.96	x
CN(/N=C/c1cccnc1)c1cnc2ccccc2n1	x	78*	x	-0.32
CCOC(=O)c1ccc(NC(=O)CN(Cc2ccc(Cl)cc2)S(C)(=O)=O)cc1	11	17	-1.5	0.4
COc1ccc(-n2ncc3c(=O)n(CC(=O)Nc4ccc(S(=O)(=O)N5CCOCC5)cc4)cnc32)cc1	60*	x	0.13	0.29
O=C(O)C1C2C=CC(C2)C1C(=O)NC(c1ccccc1)c1ccccc1 (configuration not stated)	18	-50	0.33	-0.2
C/C(=N\OCC(=O)NC12CC3CC(CC(C3)C1)C2)c1cc2ccccc2o1	19*	x	-1.7	x
COc1ccccc1CNC(=O)CSCc1cnn(-c2ccccc2)c1-n1cccc1	4	-36	0.06	x
NC1=NC(=O)/C(=C/c2c(OS(=O)(=O)c3ccc(Cl)cc3)ccc3ccccc23)S1	22	-5	-0.36	1.1
CCCn1cc(NC(=O)c2cc(-c3ccccc3)on2)cn1	15	15	-0.87	5.6*
O=C(CN(Cc1ccccc1)S(=O)(=O)c1ccccc1)N/N=C/c1ccccc1C(=O)O	x	x	x	0.13
Cc1cc(C)cc(-n2nnnc2SCC(=O)Nc2nc(-c3ccc(F)cc3)cs2)c1	6	32	0.7	x
O=C(NCc1ccc2c(c1)OCO2)C1(S(=O)(=O)c2ccccc2)CC1	2	93*	-0.6	x
CC(OC(=O)c1cc(=O)[nH]c2ccccc12)c1ccccc1 (configuration not stated)	5	-32	-1.7	-0.58
CC1CCC(C(C)C)C(OC(=O)COC(=O)c2ccc(N)cc2)C1 (configuration not stated)	15	x	0	x
CC(C)CN(CCCNC(=O)CN1C(=O)COc2ccc(S(=O)(=O)N3CCCC3)cc21)CC(C)C	x	-12	x	-1.5
COc1ccccc1N1CCN(S(=O)(=O)Cc2ccccc2Cl)CC1	23	89*	-0.64	-0.042
O=C(O)c1ccc2c(=O)n(-c3ccccc3F)c(=S)[nH]c2c1	x	-35	x	-0.053
CCN(CC)S(=O)(=O)c1ccc(C(=O)NCCc2ccccn2)cc1	x	47	x	0.59
O=c1c2ccccc2nnn1CSc1nnc2sc3ccccc3n12	41*	50	0.23	x
COc1ccc(CNC(=O)C2CC(c3ccccc3[N+](=O)[O-])=NO2)cc1 (configuration not stated)	36*	17	0.14	x
CC(=O)C(=Nc1ccccc1Cl)NNc1ccc(Cl)cc1	4	75*	-1.6	-0.73
COc1ccc(NC(=O)N2CCCC(c3nc(-c4ccc(C(C)C)cc4)no3)C2)cc1 (configuration not stated)	1	x	-1.9	x
CCn1cc(/C=N/NC(=O)c2ccc(C#N)cc2F)c2ccccc21	7	23	0.9	1.1
Cc1cc(NC(=O)C23CC4CC(C2)CC(n2cnc([N+](=O)[O-])n2)(C4)C3)no1	x	x	x	-0.56
SMILES	Measles CPE	INS promoter inh	SDO1 yeast rescue	ROMK primary
c1csc(-c2cnc3ccccc3n2)c1	8	-94	0.23	x
CN(C)S(=O)(=O)c1cccn1-c1ncc(C(F)(F)F)cc1Cl	43*	50	1.7	x
CCOc1ccc(C(=O)NCC(=O)OC2CCOC2=O)cc1OCC (configuration not stated)	42*	-40	-0.22	0.64
COC(=O)C1=C(NC(=O)CCCCl)CCS1	50*	x	0.04	x
O=C(COc1ccc2ccccc2c1)N/N=C/C1CC=CCC1 (configuration not stated)	2	15	1.4	-0.047
COc1ccc(N2CCN(Cc3nc4ccccc4n3C)CC2)cc1	37*	24	0.11	-0.8
CCOC(=O)c1c(-c2ccccc2)csc1NC(=O)/C(C#N)=C/c1ccc(O)c(OC)c1	16	x	-1.1	x
CC(=O)NC(CCS(C)(=O)=O)C(=O)Nc1cccc(C)c1 (configuration not stated)	2	x	0.35	x
CCOc1ccccc1Nc1nc(N)nc(CSc2nccc(C)n2)n1	24*	0	-0.38	-0.57
CC(=O)N(NC(=O)c1ccc(C)cc1)C1CC(=O)N(c2ccccc2Cl)C1=O (configuration not stated)	2	x	0.15	-0.17
O=C(CN1C(=O)S/C(=C/c2cccnc2)C1=O)N1CCOCC1	18	71*	0.19	0.059

Screens deposited in PubChem by several laboratories.
